# The full list was thinned out, with hits kept by preference.
# Rtt109 Vps75: C. albicans Rtt109 histone acetyltransferase inhibition. purified Rtt109/Vps75, ThioGlo CoA-SH fluorescence, 4 h. inhibition, % at 34.9 µM. hit rate 0.16% among 330,000;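 active = inhibition of at least 50% in every replicate; inconclusive = best replicate reaches 50% inhibition but some replicates fall short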
# Target sequence (Q5AAJ8 whole entry, looked up): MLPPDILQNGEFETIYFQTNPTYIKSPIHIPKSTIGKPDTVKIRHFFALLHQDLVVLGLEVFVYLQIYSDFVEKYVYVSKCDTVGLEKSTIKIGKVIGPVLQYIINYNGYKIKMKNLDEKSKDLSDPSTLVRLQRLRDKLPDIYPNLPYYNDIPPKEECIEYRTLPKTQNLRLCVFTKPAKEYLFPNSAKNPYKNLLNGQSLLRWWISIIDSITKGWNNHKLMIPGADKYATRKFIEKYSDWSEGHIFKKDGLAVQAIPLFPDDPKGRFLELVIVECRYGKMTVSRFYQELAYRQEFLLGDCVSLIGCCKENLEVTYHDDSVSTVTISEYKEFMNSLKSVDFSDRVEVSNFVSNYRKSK
# DENV2 CPE: protects cells from dengue virus 2 cytopathic effect. DENV2-infected cells, cytopathic effect rescue, plate reader. CPE inhibition, % at 9.99 µM. hit rate 1.7% among 350,000. AID 651640; in the data active = CPE inhibition above about 20%, passing the limit was not always enough; inconclusive = no clear call, values can overlap the other calls; tested in BHK-21 cells
# Glyco luc inh: blocks N-linked glycosylation in D54 reporter cells; reporter increase, % at 12.5 µM; D54 ERlucT glycosylation luciferase reporter, 24 h; percent of 100 nM tunicamycin response; hit rate 0.23% among 360,000;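 active = mean luciferase reporter signal, scaled so untreated is 0 and the glycosylation-blocking control 100, at or above a set limit in every replicate; inconclusive = mean reaches the limit but not every replicate does; inactive = mean below the limit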;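 also: luciferase carries N-glycosylation sites so blocking glycosylation raises the light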
# PglD DTNB: inhibitors of Campylobacter jejuni PglD acetyltransferase | purified PglD enzyme, DTNB colorimetric CoA detection | inhibition, % at 12.5 µM | hit rate 0.098% among 360,000 | AID 602405; in the data active = inhibition above about 16%, passing the limit was not always enough; inconclusive = no clear call, values can overlap the other calls
# Numbers stand for hits; 0 = inactive; ? = inconclusive; - = no result given; ! = repeats disagree.
SMILES,Rtt109 Vps75,DENV2 CPE,Glyco luc inh,PglD DTNB
COCCNC(=O)C[C@@H]1C[C@@H]2c3cc(NC(=O)COC)ccc3O[C@@H]2[C@H](CO)O1,-,0,-,0
N#Cc1ccc(-c2ccc([C@@H]3[C@H](CO)N4CCCCN(S(=O)(=O)c5ccccc5)C[C@@H]34)cc2)cc1,-,23,-,0
Cc1ccc(S(=O)(=O)N(C)C[C@@H]2OCc3ccccc3-c3c(n(C)c4ccccc34)C(=O)N([C@@H](C)CO)C[C@H]2C)cc1,-,0,-,0
C[C@H](CO)N1C[C@H](C)[C@H](CN(C)C(=O)c2cccnc2)Oc2ncc(C3=CCCCC3)cc2C1=O,-,0,-,0
COC/C=C/C1=CC2=CC(=O)C(C)(OC(=O)c3cnc4ccccc4n3)C(=O)C2=CN1C(CO)CO (stereo not drawn),0,31,0,0
O=C(Nc1ccc(Cl)cc1)N[C@H]1CC[C@H](CCNS(=O)(=O)c2ccccc2F)O[C@@H]1CO,-,0,-,0
Cc1cc(OCC(O)CNC(C)c2ccccc2)ccc1C(C)C (stereo not drawn),0,39,0,0
COc1ccc(CN2[C@H](CO)[C@H]3c4ccccc4N(C(=O)CC(F)(F)F)C[C@H]32)cc1,-,0,-,0
COCC(=O)Nc1ccc2c(c1)C(=O)N(C)[C@@H]1CC[C@@H](CC(=O)N3CCc4ccccc4C3)O[C@H]1CO2,-,0,-,0
CC(C)Nc1nc(-c2ccccc2)nc(-n2ccnc2)n1,0,-,0,-
COc1ccc2c3c([nH]c2c1)[C@H](CO)N(C(=O)Nc1ccccc1F)CC31CN(C(=O)c2ccccc2F)C1,-,0,-,-
Cc1ccc(OCCNC(=O)C(=O)NCc2ccco2)cc1,0,0,26,-
CCCOc1ccc(C(=O)N/N=C/c2c[nH]c3ccc(Br)cc23)cc1,0,0,0,0
O=C(NC[C@@H]1N[C@@H](CO)[C@@H]1c1ccccc1)C1CC1,-,0,-,0
CCO[C@H]1OC(C(=O)NC2CC2)=C[C@@H](c2ccc(C(F)(F)F)cc2)[C@@H]1CCCO,0,25!,0,0
CC(=O)N1C[C@H]2CON(C)[C@H]2C[C@H]1c1cccc(-c2ccc(C#N)cc2)c1,-,21,0,0
COc1ccc(CNC(=O)C(C)N2C(=O)NC3(CCCCCCC3)C2=O)cc1 (stereo not drawn),0,86.7,0,-
Cc1ccc(-c2ccc3c(c2)O[C@@H](CN(C)Cc2cccnc2)[C@H](C)CN([C@H](C)CO)S3(=O)=O)cc1,-,0,-,0
COc1ccccc1NC(=O)N1CCCCN2[C@H](CO)[C@H](c3ccc(-c4cccc(C)c4)cc3)[C@@H]2C1,-,22,-,0
CC(=O)Nc1cccc(-c2cc(NC(C)=O)c3ncc(-c4cccc(C(C)=O)c4)n3c2)c1,-,0,0,0
O=C(Cc1cccnc1)N[C@H]1CC[C@@H](CCn2cc(Cc3ccccc3)nn2)O[C@@H]1CO,-,0,-,0
CCC(C(=O)Nc1c(C)cccc1C)n1c(-c2ccc(=O)[nH]c2)nc2ccccc21 (stereo not drawn),-,32.7,-,-
Cn1cnc(S(=O)(=O)N[C@@H]2C=C[C@H](CC(=O)Nc3ccc(-c4ccccc4)cc3)O[C@@H]2CO)c1,-,0,-,0
CN(C)CCCNc1c2c(nc3ccccc13)CCC2,0,0,30,0
COc1ccc(NC(=O)Nc2ccc3c(c2)C(=O)N([C@H](C)CO)C[C@H](C)[C@H](CN(C)C)OCCCC[C@H](C)O3)cc1,-,0,-,0
SMILES,Rtt109 Vps75,DENV2 CPE,Glyco luc inh,PglD DTNB
O=C(Nc1cccc(S(=O)(=O)N2CCCCCC2)c1)c1ccc2ccccc2n1,0,22,0,0
C[C@H]1CCCCO[C@H](CN(C)C(=O)CCCN(C)C)[C@@H](C)CN([C@@H](C)CO)C(=O)c2cc(NS(=O)(=O)c3cccs3)ccc2O1,-,23,-,-
COc1ccc(C2NC(=O)C(C#N)=C(S)N2c2ccc(C)cc2)cc1OC (stereo not drawn),0,0,0,-
CCOC(=O)C1=C(C)NC(C)=C(C(=O)OCC)C1C(=O)OCC(=O)NCCc1ccc(S(N)(=O)=O)cc1,53,0,0,0
CN1c2ccc(Br)cc2[C@H]2[C@H](CCN2S(=O)(=O)c2cccc(F)c2)[C@H]1CO,-,118,-,0
Cc1ccc(S(=O)(=O)Nc2ccc3c(c2)C(=O)N([C@H](C)CO)C[C@H](C)[C@@H](CN(C)S(=O)(=O)c2ccccc2)O3)cc1,-,39,-,0
CC(C)CC#Cc1cnc2c(c1)C(=O)N([C@H](C)CO)C[C@H](C)[C@H](CN(C)S(=O)(=O)c1cn(C)cn1)O2,-,0,-,0
Cc1c(C)n(CCCN(C)C)c2ncnc(Nc3ccccc3)c12,0,0,0,0
CO[C@@H]1CN(C)C(=O)c2ccc(NS(=O)(=O)c3ccccc3)cc2OC[C@@H](C)N(C)C[C@@H]1C,-,0,-,0
Cc1noc(C)c1NC(=O)N[C@H]1CC[C@@H](CC(=O)Nc2ccccc2)O[C@H]1CO,-,0,-,0
Cc1cccc(N(C)c2cc(C)nc3nc(C)nn23)c1,0,29,0,0
COC(=O)c1ccc(COc2ccccc2/C=C(\C#N)C(=O)Nc2ccccc2C)cc1,0,-,0,0
COc1ccccc1-c1ccc2n(c1=O)C[C@H]1[C@H](CO)[C@@H](C(=O)N[C@H](C)c3ccccc3)[C@@H]2N1C,-,74,-,0
Cc1ccccc1S(=O)(=O)N1CC[C@@H]2[C@H](CO)N(C)c3ccc(Br)cc3[C@@H]21,-,0,-,0
Cc1ccc(S(=O)(=O)N2CCOCC2)cc1C(=O)OCC(=O)c1c(N)n(C)c(=O)n(C)c1=O,0,0,0,0
CN1c2ccc(-c3ccccc3F)cc2[C@@H]2[C@@H](CCN2C(=O)Nc2cc(F)ccc2F)[C@@H]1CO,-,42,-,0
Cc1nc2ccccc2c2oc(C(=O)NCCN3CCN(C)CC3)cc12,0,22,0,0
C[C@@H]1CN([C@@H](C)CO)C(=O)c2cc(-c3ccc(F)cc3)cnc2O[C@@H]1CN(C)CC1CCCCC1,-,0,-,0
COc1ccc(S(=O)(=O)Nc2ccc3c(c2)C(=O)N([C@@H](C)CO)C[C@@H](C)[C@H](CN(C)C(=O)Cc2ccccc2)OCCCC[C@@H](C)O3)cc1,-,0,-,0
Cc1cccc(-c2ccc([C@H]3[C@@H](CO)N4CCCCN(C(=O)c5ccncc5)C[C@H]34)cc2)c1,-,20,-,0
Cc1cccc(CCNC(=O)CCc2nc(-c3ccccc3F)no2)c1,0,-,0,0
COc1cccc(-c2nc(N3CCN(C)CC3)c3ccccc3n2)c1O,0,0,129,-
Cc1ccc(-c2cnc3c(c2)C(=O)N([C@@H](C)CO)C[C@@H](C)[C@H](CN(C)C(=O)c2cccnc2)O3)cc1,-,0,-,0
C[C@@H]1CN([C@@H](C)CO)C(=O)c2cccc(N(C)C)c2O[C@H]1CN(C)Cc1ccncc1,-,0,-,0
C[C@H]1CN([C@@H](C)CO)C(=O)c2cccc(NC(=O)Nc3ccccc3)c2O[C@@H]1CN(C)S(=O)(=O)c1cn(C)cn1,-,46.6,-,0
COc1ccc(C)cc1NC(=O)C(c1ccccc1)N1CCN(CC(=O)N2CCOCC2)CC1 (stereo not drawn),0,28,0,0
CCOC(=O)C1CCN(C(=O)C2CC(=O)N(c3ccc4c(c3)OCCO4)C2)CC1 (stereo not drawn),0,61.5,0,0

# Screening data (PubChem)
